Measured values as given in PubChem BioAssay AID1159580 (chemical genetic matrix, 2015).
Where “and” joins values, the source holds several entries; their conditions need not be identical. Equal entries are not always repeated. Among all 5,500 compounds or so, about 2,000 (36%) were called active. Inconclusive results (about 18%) are left out. The list shows a part of the results. Unmarked numbers belong to inactive results. Cut-off read from the data, not from the text of the source: active = normalized growth mostly below about 0.91 (no sharp cut-off); inconclusive = no clear call, values can overlap the other calls; inactive = mostly above about 0.92.

Assay: chemical genetic growth profiling, strain panel (AID 1159580);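 note: tested at 20 µM; growth read once vehicle control cultures reached saturation at 30 °C; 1 = growth at the plate median or of vehicle wells; lower values mean less growth of the strain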
Details: S. cerevisiae deletion strains, growth OD

C=C[C@@](C)(O)CCC1C(=C)C[C@H](O)C2C(C)(C)CCCC12C (some centres not stated)
normalized growth (locus YAL013W, strain DEP1, active compounds read low): 1.01 | normalized growth (locus YAL021C, strain ccr4, active compounds read low): 1.01 | normalized growth (locus YAL026C, strain drs2, active compounds read low): 0.972 | normalized growth (locus YAL030W, strain snc1, active compounds read low): 0.996 | normalized growth (locus YBL061C, strain skt5, active compounds read low): 0.988 | normalized growth (locus YBR009C, strain hhf1, active compounds read low): 0.986 | normalized growth (locus YBR021W, strain FUR4, active compounds read low): 0.998 | normalized growth (locus YBR023C, strain chs3, active compounds read low): 0.978 | normalized growth (locus YBR171W, strain sec66, active compounds read low): 0.976 | normalized growth (locus YBR229C, strain ROT2, active compounds read low): 1.01 | normalized growth (locus YBR231C, strain swc5, active compounds read low): 1 | normalized growth (locus YBR279W, strain paf1, active compounds read low): 0.998 | normalized growth (locus YCL011C, strain gbp2, active compounds read low): 0.991 | normalized growth (locus YCL016C, strain dcc1, active compounds read low): 0.971 | normalized growth (locus YCL029C, strain bik1, active compounds read low): 1.02 | normalized growth (locus YCL061C, strain MRC1, active compounds read low): 0.98 | normalized growth (locus YCL069W, strain vba3, active compounds read low): 0.999 | normalized growth (locus YCR088W, strain abp1, active compounds read low): 0.99 | normalized growth (locus YDL005C, strain med2, active compounds read low): 0.976 | normalized growth (locus YDL035C, strain GPR1, active compounds read low): 0.991 | normalized growth (locus YDL040C, strain nat1, active compounds read low): 0.997 | normalized growth (locus YDL074C, strain BRE1, active compounds read low): 0.974 | normalized growth (locus YDL101C, strain DUN1, active compounds read low): 1.01 | normalized growth (locus YDL134C, strain PPH21, active compounds read low): 1.01 | normalized growth (locus YDL185W, strain tfp1, active compounds read low): 1.02 | normalized growth (locus YDL192W, strain arf1, active compounds read low): 1.02 | normalized growth (locus YDR001C, strain nth1, active compounds read low): 0.989 | normalized growth (locus YDR069C, strain doa4, active compounds read low): 0.99 | normalized growth (locus YDR101C, strain arx1, active compounds read low): 1 | normalized growth (locus YDR137W, strain rgp1, active compounds read low): 0.859 | normalized growth (locus YDR150W, strain NUM1, active compounds read low): 1.01 | normalized growth (locus YDR159W, strain sac3, active compounds read low): 1.01 | normalized growth (locus YDR162C, strain NBP2, active compounds read low): 0.994 | normalized growth (locus YDR195W, strain ref2): 1.05 | normalized growth (locus YDR297W, strain sur2, active compounds read low): 0.993 | normalized growth (locus YDR318W, strain mcm21, active compounds read low): 1.02 | normalized growth (locus YDR334W, strain swr1, active compounds read low): 0.993 | normalized growth (locus YDR335W, strain msn5, active compounds read low): 1.01 | normalized growth (locus YDR388W, active compounds read low): 1.02 | normalized growth (locus YDR392W, strain spt3, active compounds read low): 0.628 (active) | normalized growth (locus YDR502C, strain sam2, active compounds read low): 1.01 | normalized growth (locus YEL003W, strain gim4, active compounds read low): 1 | normalized growth (locus YEL037C, strain rad23, active compounds read low): 0.987 | normalized growth (locus YEL061C, strain CIN8 (second series), active compounds read low): 0.992 | normalized growth (locus YEL061C, strain CIN8, active compounds read low): 1.01 | normalized growth (locus YER015W, strain faa2, active compounds read low): 0.995 | normalized growth (locus YER016W, strain bim1, active compounds read low): 0.996 | normalized growth (locus YER110C, active compounds read low): 1.03 | normalized growth (locus YER111C, strain swi4, active compounds read low): 0.976 | normalized growth (locus YER155C, strain BEM2 (second series), active compounds read low): 1.01 | normalized growth (locus YER155C, strain BEM2, active compounds read low): 1.01 | normalized growth (locus YER167W, strain BCK2, active compounds read low): 1.01 | normalized growth (locus YFR010W, strain ubp6, active compounds read low): 1.01 | normalized growth (locus YGL078C, strain dbp3, active compounds read low): 1.02 | normalized growth (locus YGL086W, strain mad1, active compounds read low): 1.02 | normalized growth (locus YGL167C, strain pmr1, active compounds read low): 0.97 | normalized growth (locus YGL173C, strain kem1, active compounds read low): 0.974 | normalized growth (locus YGL227W, strain vid30, active compounds read low): 0.997 | normalized growth (locus YGL240W, strain doc1, active compounds read low): 1 | normalized growth (locus YGL248W, strain PDE1, active compounds read low): 1.01 | normalized growth (locus YGL253W, strain hxk2, active compounds read low): 0.984 | normalized growth (locus YGR078C, strain PAC10, active compounds read low): 1 | normalized growth (locus YGR135W, strain pre9, active compounds read low): 1 | normalized growth (locus YGR229C, strain SMI1, active compounds read low): 1 | normalized growth (locus YGR252W, strain gcn5, active compounds read low): 0.995 | normalized growth (locus YHR013C, strain ard1, active compounds read low): 1.02 | normalized growth (locus YHR027C, strain rpn1, active compounds read low): 1 | normalized growth (locus YHR030C, strain SLT2, active compounds read low): 1.01 and 0.934 | normalized growth (locus YHR079C, strain IRE1 (second series), active compounds read low): 1.02 | normalized growth (locus YHR079C, strain IRE1, active compounds read low): 0.955 | normalized growth (locus YHR094C, strain hxt1, active compounds read low): 1.02 | normalized growth (locus YHR129C, strain ARP1, active compounds read low): 1.01 | normalized growth (locus YHR142W, strain chs7, active compounds read low): 0.957 | normalized growth (locus YHR200W, strain rpn10, active compounds read low): 1.04 | normalized growth (locus YIL066C, strain RNR3, active compounds read low): 1.02 | normalized growth (locus YIL073C, strain SPO22, active compounds read low): 1.06 | normalized growth (locus YIL125W, strain kgd1, active compounds read low): 1.02 | normalized growth (locus YIR030C, strain dcg1, active compounds read low): 1.02 | normalized growth (locus YJL092W, strain hpr5, active compounds read low): 0.993 | normalized growth (locus YJL095W, strain BCK1 (second series), active compounds read low): 0.992 | normalized growth (locus YJL095W, strain BCK1, active compounds read low): 0.999 and 0.952 | normalized growth (locus YJL115W, strain asf1, active compounds read low): 0.99 | normalized growth (locus YJL129C, strain trk1, active compounds read low): 0.966 | normalized growth (locus YJL134W, strain LCB3, active compounds read low): 1.01 | normalized growth (locus YJL154C, strain vps35, active compounds read low): 0.997 | normalized growth (locus YJL164C, strain tpk1, active compounds read low): 0.982 | normalized growth (locus YJL166W, strain qcr8, active compounds read low): 0.981 | normalized growth (locus YJL168C, strain set2, active compounds read low): 1.03 | normalized growth (locus YJL187C, strain SWE1 (second series), active compounds read low): 1 | normalized growth (locus YJL187C, strain SWE1, active compounds read low): 0.991 | normalized growth (locus YJR043C, strain POL32, active compounds read low): 0.997 | normalized growth (locus YJR066W, strain TOR1, active compounds read low): 0.923
